The campaign covered roughly 5,500 compounds. About 2,000 (36%) were called active. About 18% were inconclusive and are not listed. Rule as the data show it: active = normalized growth mostly below about 0.91 (no sharp cut-off); inconclusive = no clear call, values can overlap the other calls; inactive = mostly above about 0.92. The list shows a part of the results.
Assay: chemical genetic growth profiling, strain panel (AID 1159580);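 also: tested at 20 µM; growth read once vehicle control cultures reached saturation at 30 °C; 1 = growth at the plate median or of vehicle wells; lower values mean less growth of the strain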
Settings: growth OD

Measured: normalized growth

CCOC(=O)c1c(C)cc(OC)cc1O
active: S. cerevisiae deletion strains, locus YKR001C, strain vps1, hits give low values 0.842 | S. cerevisiae deletion strains, locus YLR113W, strain HOG1, hits give low values 0.835 | S. cerevisiae deletion strains, locus YLR262C, strain YPT6 (second series), hits give low values 0.731 | S. cerevisiae deletion strains, locus YLR320W, strain mms22, hits give low values 0.859 | S. cerevisiae deletion strains, locus YNL071W, strain lat1, hits give low values 0.795 | S. cerevisiae deletion strains, locus YNL307C, strain MCK1, hits give low values 0.734 | S. cerevisiae deletion strains, locus YOR184W, strain ser1, hits give low values 0.808 | S. cerevisiae deletion strains, locus YOR270C, strain vph1, hits give low values 0.727
inactive: S. cerevisiae deletion strains, locus YJR075W, strain HOC1, hits give low values 0.936 | S. cerevisiae deletion strains, locus YKL009W, strain mrt4, hits give low values 0.939 | S. cerevisiae deletion strains, locus YKL068W, hits give low values 0.956 | S. cerevisiae deletion strains, locus YKL085W, strain MDH1 (second series), hits give low values 0.946 | S. cerevisiae deletion strains, locus YKL085W, strain MDH1, hits give low values 0.946 | S. cerevisiae deletion strains, locus YKL160W, strain elf1, hits give low values 0.976 | S. cerevisiae deletion strains, locus YKL190W, strain CNB1, hits give low values 0.996 | S. cerevisiae deletion strains, locus YKR026C, strain gcn3, hits give low values 0.951 | S. cerevisiae deletion strains, locus YKR091W, strain srl3, hits give low values 0.971 | S. cerevisiae deletion strains, locus YLL001W, strain dnm1, hits give low values 0.962 | S. cerevisiae deletion strains, locus YLL026W, hits give low values 0.965 | S. cerevisiae deletion strains, locus YLL041C, strain sdh2, hits give low values 0.96 | S. cerevisiae deletion strains, locus YLR027C, strain aat2, hits give low values 0.963 | S. cerevisiae deletion strains, locus YLR039C, strain RIC1, hits give low values 0.872 | S. cerevisiae deletion strains, locus YLR058C, strain SHM2, hits give low values 0.993 | S. cerevisiae deletion strains, locus YLR102C, strain apc9, hits give low values 0.946 | S. cerevisiae deletion strains, locus YLR221C, strain rsa3, hits give low values 0.949 | S. cerevisiae deletion strains, locus YLR258W, strain gsy2, hits give low values 0.964 | S. cerevisiae deletion strains, locus YLR262C, strain YPT6, hits give low values 0.928 | S. cerevisiae deletion strains, locus YLR268W, strain sec22, hits give low values 0.958 | S. cerevisiae deletion strains, locus YLR330W, strain CHS5, hits give low values 1.01 | S. cerevisiae deletion strains, locus YLR342W, strain FKS1 (second series), hits give low values 0.971 | S. cerevisiae deletion strains, locus YLR342W, strain FKS1, hits give low values 0.984 | S. cerevisiae deletion strains, locus YLR357W, strain rsc2, hits give low values 0.969 | S. cerevisiae deletion strains, locus YLR370C, strain arc18, hits give low values 0.981 | S. cerevisiae deletion strains, locus YLR371W, strain rom2, hits give low values 0.962 | S. cerevisiae deletion strains, locus YLR384C, strain iki3, hits give low values 0.972 | S. cerevisiae deletion strains, locus YLR418C, strain cdc73, hits give low values 0.891 | S. cerevisiae deletion strains, locus YML016C, strain PPZ1, hits give low values 0.988 | S. cerevisiae deletion strains, locus YML032C, strain rad52, hits give low values 0.91 | S. cerevisiae deletion strains, locus YML120C, strain ndi1, hits give low values 0.972 | S. cerevisiae deletion strains, locus YML124C, strain tub3, hits give low values 0.947 | S. cerevisiae deletion strains, locus YMR058W, strain fet3, hits give low values 0.968 | S. cerevisiae deletion strains, locus YMR078C, strain ctf18, hits give low values 0.926 | S. cerevisiae deletion strains, locus YMR125W, strain sto1, hits give low values 1 | S. cerevisiae deletion strains, locus YMR129W, hits give low values 0.977 | S. cerevisiae deletion strains, locus YMR205C, strain PFK2, hits give low values 0.887 | S. cerevisiae deletion strains, locus YMR223W, strain ubp8, hits give low values 0.924 | S. cerevisiae deletion strains, locus YMR231W, strain pep5, hits give low values 0.985 | S. cerevisiae deletion strains, locus YMR263W, strain SAP30, hits give low values 0.985 | S. cerevisiae deletion strains, locus YMR307W, strain GAS1, hits give low values 0.996 | S. cerevisiae deletion strains, locus YNL067W, strain RPL9B, hits give low values 0.99 | S. cerevisiae deletion strains, locus YNL128W, strain TEP1, hits give low values 1.01 | S. cerevisiae deletion strains, locus YNL153C, strain GIM3, hits give low values 0.989 | S. cerevisiae deletion strains, locus YNL183C, strain NPR1, hits give low values 0.872 | S. cerevisiae deletion strains, locus YNL209W, strain ssb2, hits give low values 0.992 | S. cerevisiae deletion strains, locus YNL233W, strain BNI4, hits give low values 0.98 | S. cerevisiae deletion strains, locus YNL248C, strain rpa49, hits give low values 0.936 | S. cerevisiae deletion strains, locus YNL250W, strain rad50, hits give low values 0.963 | S. cerevisiae deletion strains, locus YNL271C, strain bni1, hits give low values 0.949 | S. cerevisiae deletion strains, locus YNL298W, strain CLA4, hits give low values 0.965 | S. cerevisiae deletion strains, locus YNL322C, strain KRE1 (second series), hits give low values 0.952 | S. cerevisiae deletion strains, locus YNL322C, strain KRE1, hits give low values 0.989 | S. cerevisiae deletion strains, locus YNR049C, strain mso1, hits give low values 0.967 | S. cerevisiae deletion strains, locus YNR052C, strain pop2, hits give low values 0.976 | S. cerevisiae deletion strains, locus YOL006C, strain TOP1, hits give low values 0.77 | S. cerevisiae deletion strains, locus YOL012C, strain htz1 0.775 | S. cerevisiae deletion strains, locus YOL147C, strain pex11, hits give low values 0.947 | S. cerevisiae deletion strains, locus YOR001W, strain rrp6, hits give low values 0.974 | S. cerevisiae deletion strains, locus YOR061W, strain CKA2, hits give low values 1 | S. cerevisiae deletion strains, locus YOR069W, strain VPS5, hits give low values 0.989 | S. cerevisiae deletion strains, locus YOR070C, strain gyp1, hits give low values 0.963 | S. cerevisiae deletion strains, locus YOR080W, strain dia2, hits give low values 0.997 | S. cerevisiae deletion strains, locus YOR083W, strain WHI5, hits give low values 0.955 | S. cerevisiae deletion strains, locus YOR106W, strain vam3, hits give low values 0.936 | S. cerevisiae deletion strains, locus YOR136W, strain idh2, hits give low values 0.955 | S. cerevisiae deletion strains, locus YOR144C, strain elg1, hits give low values 0.957 | S. cerevisiae deletion strains, locus YOR231W, strain MKK1, hits give low values 0.924 | S. cerevisiae deletion strains, locus YOR265W, strain rbl2, hits give low values 0.962 | S. cerevisiae deletion strains, locus YOR290C, strain snf2, hits give low values 0.929 | S. cerevisiae deletion strains, locus YOR316C, strain cot1, hits give low values 0.964 | S. cerevisiae deletion strains, locus YPL051W, strain arl3, hits give low values 0.96 | S. cerevisiae deletion strains, locus YPL055C, strain LGE1, hits give low values 0.972 | S. cerevisiae deletion strains, locus YPL078C, strain atp4, hits give low values 0.932 | S. cerevisiae deletion strains, locus YPL106C, strain sse1, hits give low values 1.02 | S. cerevisiae deletion strains, locus YPL240C, strain hsp82, hits give low values 0.987 | S. cerevisiae deletion strains, locus YPL241C, strain CIN2, hits give low values 0.991 | S. cerevisiae deletion strains, locus YPL256C, strain CLN2, hits give low values 0.866 | S. cerevisiae deletion strains, locus YPR119W, strain clb2, hits give low values 0.933 | S. cerevisiae deletion strains, locus YPR141C, strain kar3, hits give low values 0.946 | S. cerevisiae deletion strains, locus YPR163C, strain tif3, hits give low values 0.957 | S. cerevisiae deletion strains, locus YPR167C, strain met16, hits give low values 0.96 | S. cerevisiae deletion strains, strain wtn01, hits give low values 0.928 | S. cerevisiae strains, strain wild type, hits give low values 0.978

Source: PubChem BioAssay AID1159580 (chemical genetic matrix, 2015)
